An excerpt weighted towards active compounds, which were near 7.9% of everything screened.
KB-V1 cytotox = kills drug-selected multidrug resistant KB-V1 cells; hit rate 3.4% among 400,000; Potency, µM (titrated, usually from 46.1 µM), actives largely listed as cytotoxic; KB-V1 MDR cells viability, CellTiter-Glo, 72 h; also: nearly all actives have a fitted effect of over 60% in size
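Cells of the MDR subline KB-V1 are plated, dosed with compound at multiple concentrations, and incubated 72 h at 37 degrees C; CellTiter-Glo is then added and luminescence read after 10 min.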
MCF10A rerep = inducers of DNA re-replication in MCF 10A breast cells; MCF 10A DNA re-replication, Hoechst nuclear intensity, 48 h; Potency, µM (doses to about 46.1 µM), hits mostly activators; hit rate 2.9% among 350,000; AID 624296; also: nearly all actives have a fitted effect of over 50% in size
KB-3-1 tox = kills parental KB-3-1 adenocarcinoma cells; KB-3-1 viability, CellTiter-Glo ATP luminescence, 72 h; Potency, µM (highest dose often 46.1 µM), actives largely listed as cytotoxic; hit rate 1.4% among 400,000; AID 1347075; also: nearly all actives have a fitted effect of over 60% in size
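Here the drug-naive KB-3-1 line serves as comparator for MDR sub-line selectivity; cells received compound titrations, 72 h at 37 °C, then CellTiter-Glo readout.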
HT1080-NT tox = kills 2HG-producing HT-1080-NT fibrosarcoma cells. HT-1080-NT fibrosarcoma viability, CellTiter-Glo ATP luminescence, 48 h. Potency, µM (titrated, usually from 46.1 µM), usual class: cytotoxic. hit rate 1.6% among 360,000;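 also: NT is the 2HG producing partner of a matched IDH1 knockdown line; nearly all actives have a fitted effect of over 55% in size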
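HT-1080-NT; 750 cells/well; 5% FBS RPMI; 48 h compound, 37 degrees C; CellTiter-Glo luminescence; curve fitting and curve-class assignment.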
HT1080 IDH1KD tx = kills HT-1080 cells with IDH1 knockdown. hit rate 2% among 360,000. Potency, µM (top dose mostly 46.1 µM), hits mostly cytotoxic. HT-1080 IDH1 knockdown viability, ATP luminescence, 48 h. AID 686971
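Assay cells: HT-1080 with IDH1 knockdown, 750 per well, RPMI/5% FBS. Exposure: 48 h at 37 °C following 2 h pre-incubation. Read: CellTiter-Glo luminescence; fitted concentration-response, curve class assigned.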
SW480 rerep = induces DNA re-replication in SW480 colon adenocarcinoma cells; SW480 DNA re-replication, Hoechst DNA content imaging, 48 h; Potency, µM (doses to about 46.1 µM), actives largely listed as activators; hit rate 1.8% among 340,000; AID 624297; also: nearly all actives have a fitted effect of over 55% in size
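DNA re-replication was detected as more nuclei of elevated Hoechst intensity after 48 hr exposure to compound (23 nL pinned per well of 250 cells).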
Hits are given with their value; . = inactive; ? = inconclusive; / = no result given; [ ] = remark or other dose. Calls follow the shape of the dose curve; as a rule, active = well fitted curve in the direction sought with a large enough effect; inconclusive = small, poorly fitted or top-dose-only effect, or another doubt; inactive = no such curve, though single readings can be large; an effect the other way counts as inactive or inconclusive.

SMILES | KB-V1 cytotox | MCF10A rerep | KB-3-1 tox | HT1080-NT tox | HT1080 IDH1KD tx | SW480 rerep
COc1cc(C2C(c3ccccc3)C(c3cc(OC)cc(=O)o3)C2c2ccccc2)oc(=O)c1 (stereo not given) | 6.5µM | ? | . | . | . | .
Clc1ccc(-c2nc3ccncc3[nH]2)cc1 | 18µM | . | ? | ? | ? | .
COc1ccc(-c2c(C#N)c(N)nc3c2CCc2ccccc2-3)cc1OC | 5.2µM | 1.6µM | 5.8µM | ? | 21µM | ?
COC(=O)c1[nH]c2ccc(Cl)cc2c1NC(=O)c1ccccc1[N+](=O)[O-] | . | . | . | . | . | .
COc1ccc(C=CC(=O)c2ccc(OCc3ccccc3)c(OC)c2)cc1OC | ? | / | . | . | ? | /
Cc1ccccc1CN1C(=O)CSc2ccc(C(=O)N3CCOCC3)cc21 | . | . | . | . | . | .
Cc1sc2ncn(CC(=O)N3CCN(c4ccc(F)cc4)CC3)c(=O)c2c1S(=O)(=O)N1CCOCC1 | . | . | . | . | . | .
CC(C)c1ccc(Nc2sc(C(=O)c3ccccc3)c(N)c2S(=O)(=O)c2ccccc2)cc1 | . | / | . | / | / | /
COC(=O)Cn1cc(/C=C/c2cc[n+](C)cc2)c2ccccc21 | ? | . | . | . | . | .
COc1ccc2[nH]cc(CCN=C(NC(=O)c3cccc(Cl)c3)Nc3nc(C)cc(C)n3)c2c1 | ? | / | . | / | / | /
Cc1nc(NC(=S)NC(=O)c2cncc(Br)c2)ccc1Br | 3.66µM | . | ? | . | . | .
N=c1c(C(=O)NCCc2ccccc2)cc2c(=O)n3ccccc3nc2n1CCCN1CCOCC1 | ? | ? | . | . | . | 5.2µM
COc1ccc(OCCC(=O)NCc2ccccc2)cc1 | . | . | . | . | . | .
CC1CCN(S(=O)(=O)c2ccc(NC(=O)[C@@H]3CCCN3C(=O)c3cccs3)cc2)CC1 | 21µM | . | . | . | . | .
O=C(Nc1ccncc1)C1CCCN(S(=O)(=O)c2cccc3cccnc23)C1 (stereo not given) | . | 9.2µM | ? | 3.26µM | ? | 2.06µM
CCN(CC)CCn1c2ccccc2c2cnc(N=CN(C)C)c(C#N)c21 | ? | 21µM | ? | ? | ? | .
CC(C)(C)C1CCc2onc(C(=O)Nc3cnn(Cc4ccc(F)cc4)c3)c2C1 (stereo not given) | 2.6µM | ? | . | . | ? | ?
COC(=O)c1cccc(C23CC4(C2)[C@H](CN(Cc2ccc(C(F)(F)F)cc2)[C@@H]4c2ccccc2)C3c2ccc(C(F)(F)F)cc2)c1 (stereo not given in full) | . | . | 13µM | . | . | .[9.22 µM]
CC(C)(C)n1nc(-c2ccc(Cl)cc2)c2c(N)ncnc21 | 21µM | ? | ? | . | ? | .[9.22 µM]
CSC1=C(C#N)C(C)C2=C(CC(C)(C)CC2=O)N1 (stereo not given) | 23µM | . | ? | . | . | .
CCOc1cc(NC(=O)CC(C)C)c(OCC)cc1NC(=O)CCn1nnc2ccccc21 | 4.11µM | . | ? | . | . | .
Cc1ccc(Nc2cc(C)c3ccc(O)cc3n2)cc1C | . | 23µM | ? | . | . | ?
Cc1ccsc1/C=C1\SC(N2CC(C)OC(C)C2)=NC1=O (stereo not given) | 18µM | . | ? | . | . | .
O=C(COC(=O)c1ccc(NS(=O)(=O)c2cccs2)cc1)NCc1ccco1 | ? | 9.2µM | 18µM | 9.2µM | 8.2µM | ?
O=c1ccsn1Cc1ccccc1 | . | ? | . | ? | 23.1µM | 18.4µM
SMILES | KB-V1 cytotox | MCF10A rerep | KB-3-1 tox | HT1080-NT tox | HT1080 IDH1KD tx | SW480 rerep
CC(C)c1ccc(Nc2nc3ccc(C(=O)c4ccccc4)cc3n3cnnc23)cc1 | ? | / | . | / | / | /
CCOc1ccccc1N1CC(C(=O)N2CCOCC2)CC1=O (stereo not given) | ? | . | . | . | . | .
COc1ccc(CC(=O)Nc2ccc(S(=O)(=O)NC(C)C)cc2)cc1 | 16µM | . | . | . | . | .
NNC(=S)Nc1ccc(S(=O)(=O)N2CCOCC2)cc1 | ? | . | . | . | . | .
O=C(NCc1ccc(Cl)cc1)C1(c2cccs2)CCOCC1 | . | / | . | / | / | /
O=C(CCN1CCCC1)c1cccs1 | . | 23.1µM | . | . | . | .
CCN(CC)C1Oc2cc3c(cc2C(c2cc(OC)c(OC)c(OC)c2)C1C)OCO3 (stereo not given) | ? | 1.46µM | 1.16µM | 1.84µM | 1.46µM | ?
COn1c2c(c3c4no[n+]([O-])c4ccc31)CCCC2 | . | . | . | . | . | .
COc1ccc(Cl)cc1NS(=O)(=O)c1ccc(S(=O)(=O)N2CCCC2)cc1 | . | . | . | . | . | .
Nc1[nH]c(=O)nc2nnsc12 | . | / | ? | / | / | /
Cc1ccc(S(=O)(=O)N(C)c2ccc(OCC(=O)Nc3nc4ccccc4s3)cc2)cc1 | 2.9µM | . | ? | . | ? | .
C[C@H]1CN([C@@H](C)CO)S(=O)(=O)c2ccc(Br)cc2O[C@H]1CN(C)C(=O)c1cccnc1 | . | / | . | . | . | /
COC(=O)c1cc(OC)c(OC)cc1NC(=O)c1ccco1 | ? | . | . | . | . | .
C=CC[C@@H](CC(=O)N(CCO)Cc1ccccc1)C(=O)NCCOC(=O)[C@H](CC=C)CC(=O)OC(C)(C)C | . | . | . | . | . | .
Cc1c(/C=N\NC(=O)C2COc3ccccc3O2)c2ccccc2n1C (stereo not given) | ? | ? | ? | 0.65µM | 0.65µM | /
COC(=O)/C(=C/c1cn(C(C)=O)c2ccccc12)[N+](=O)[O-] | . | . | . | . | . | .
Cc1cc(Br)ccc1NC(=O)CN(C)C(=O)c1ccc2ccccc2n1 | . | . | . | . | . | .
Cc1ccc2nc(SCC(=O)c3c(C)[nH]c4ccccc34)[nH]c2c1 | ? | 13µM | . | . | . | .
CCCCCC(O)(c1ccc(OCC)cc1)C(CN1CCOCC1)c1ccccc1 (stereo not given) | ? | ? | ? | ? | 16.4µM | 25.9µM
O=C1C2=C(Nc3ccccc3SC2c2ccco2)c2ccccc21 (stereo not given) | . | 16µM | . | . | . | .
CC1CCc2c(sc3ncn4c(SCC(=O)NCc5ccco5)nnc4c23)C1 (stereo not given) | . | . | . | . | . | .
C=CCn1c(CNC(=O)c2cccs2)nnc1SCC(=O)c1ccc(Br)cc1 | 15µM | . | . | . | ? | .
COc1ccc(-c2csc(NC(=S)NC(=O)/C=C/c3ccccc3)n2)cc1Br | 12µM | . | ? | . | . | .
Clc1ccccc1Cn1nnc2c(NCCN3CCOCC3)ncnc21 | 21µM | . | . | . | . | .
CC(C)c1ccc(/C=N/NC(=O)c2cccc(Cl)c2)cc1 | 8.2µM | 5.8µM | 13µM | 23µM | 21µM | ?
Cc1cc(C)nc(N2CCC(C(=O)N3CCN(c4cc(Cl)ccc4C)CC3)CC2)n1 | 4.11µM | ? | ? | ? | ? | ?
